Assay results published in PubChem BioAssay (Tox21).
Several values for one entry are separate records, joined by “and”; a condition that tells them apart may be missing. Identical values can stand only once. Where a structure was tested more than once in an assay, its records may differ in their call. Activity calls are given as the source filed them. Entries that show only a call come without a potency. Unless noted, the call rests on the fitted dose curve; in most records, active means well fitted curve in the direction sought with a large enough effect in the repeat runs; inconclusive means weak or mixed curves; inactive means no such curve, though single readings can be large; an effect the other way counts as inactive or inconclusive.

Assays:
[1] = qHTS assay to identify small molecule antagonists of the glucocorticoid receptor (GR) signaling pathway - cell viability counter screen (AID 720693); further: nearly all actives have a fitted effect of over 55% in size; further: potency means the concentration at half of the fitted maximal effect
[2] = qHTS assay to identify small molecule antagonists of the androgen receptor (AR) signaling pathway - cell viability counter screen (AID 743033; further: nearly all actives have a fitted effect of over 45% in size)
[3] = qHTS assay to identify small molecule antagonists of the androgen receptor (AR) signaling pathway using the MDA cell line - cell viability counter screen (AID 743041; further: nearly all actives have a fitted effect of over 45% in size; further: potency means the concentration at half of the fitted maximal effect)
In short: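 MDA-kb2 AR-luc cells (MMTV-luciferase, AR/GR responsive) treated with compounds plus R1881 agonist for 16 h at 37C. CellTiter-Fluor added at 15.5 h; fluorescence read after 30 min in the same wells.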

[4] = qHTS assay to identify small molecule antagonists of the thyroid receptor (TR) signaling pathway - cell viability counter screen (AID 743064); further: nearly all actives have a fitted effect of over 50% in size; further: potency means the concentration at half of the fitted maximal effect
In short: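 GH3.TRE-Luc cells, 4 h pre-plating; cpd + T3 1 nM final; 37 °C 23.5 h; CellTiter-Fluor 30 min; fluorescence read.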

[5] = qHTS assay to identify small molecule antagonists of the thyroid receptor (TR) signaling pathway (AID 743065); further: nearly all actives have a fitted effect of over 55% in size; further: potency means the concentration at half of the fitted maximal effect
In short: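 GH3.TRE-Luc rat pituitary cells (two TREs driving luciferase) were dosed with compound, then stimulated with 1 nM T3 (final) for 23.5 h at 37 C. ONE-Glo luminescence was the read-out, with CellTiter-Fluor fluorescence as the cytotoxicity counter-screen.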

[6] = system: thyroid hormone receptor (rat, GH3 cells); assay: qHTS assay to identify small molecule agonists of the thyroid receptor (TR) signaling pathway (AID 743066; calls by dose curve)
[7] = qHTS assay to identify small molecule antagonists of the estrogen receptor alpha (ER-alpha) signaling pathway - cell viability counter screen (AID 743074; calls by dose curve;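 further: HEK293 cells carrying ER-alpha-UAS-bla reporter stimulated with 17beta-estradiol; nearly all actives have a fitted effect of over 45% in size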)
[8] = qHTS assay to identify small molecule antagonists of the estrogen receptor alpha (ER-alpha) signaling pathway using the BG1 cell line - cell viability counter screen (AID 743081);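 further: compound given together with 17beta-estradiol as the ER stimulus; nearly all actives have a fitted effect of over 45% in size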; further: potency means the concentration at half of the fitted maximal effect
Aromatase (Homo sapiens) = Aromatase (Homo sapiens) (UniProt P11511); assay: qHTS assay to identify aromatase inhibitors (AID 743083); further: nearly all actives have a fitted effect of over 55% in size; further: potency means the concentration at half of the fitted maximal effect
Chain of Aromatase (Homo sapiens) (P11511 whole entry, looked up): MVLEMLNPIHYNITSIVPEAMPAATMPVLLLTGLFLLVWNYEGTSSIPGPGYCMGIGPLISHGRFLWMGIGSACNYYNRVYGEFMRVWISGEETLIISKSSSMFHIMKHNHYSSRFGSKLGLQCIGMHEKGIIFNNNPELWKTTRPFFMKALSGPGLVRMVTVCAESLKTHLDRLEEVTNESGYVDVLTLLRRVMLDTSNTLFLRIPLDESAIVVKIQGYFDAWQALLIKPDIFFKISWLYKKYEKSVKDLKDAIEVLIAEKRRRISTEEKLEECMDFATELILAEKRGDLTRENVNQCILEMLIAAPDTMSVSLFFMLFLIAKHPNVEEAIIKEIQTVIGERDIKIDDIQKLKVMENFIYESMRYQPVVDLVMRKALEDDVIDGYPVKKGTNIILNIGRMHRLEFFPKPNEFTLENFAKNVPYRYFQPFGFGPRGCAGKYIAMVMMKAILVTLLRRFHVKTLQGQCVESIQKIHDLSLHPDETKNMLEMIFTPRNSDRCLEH

[9] = qHTS assay for identifying genotoxic compounds that show differential cytotoxicity against isogenic chicken DT40 cell lines with known DNA damage response pathways - wild type cell line (AID 743012); further: nearly all actives have a fitted effect of over 60% in size; further: potency means the concentration at half of the fitted maximal effect
In short: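 Wild type DT40, 300 cells/well, ~0.5 h settle at 37 C/5% CO2; compounds in DMSO added by pintool; 40 h at 37 C/5% CO2; CellTiter-Glo, 30 min RT; luminescence.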

[10] = qHTS assay for identifying genotoxic compounds that show differential cytotoxicity against isogenic chicken DT40 cell lines with known DNA damage response pathways - Rad54/Ku70 mutant cell line (AID 743015); further: nearly all actives have a fitted effect of over 60% in size; further: potency means the concentration at half of the fitted maximal effect
[11] = target: Estrogen receptor (Homo sapiens) (UniProt P03372); assay: qHTS assay to identify small molecule antagonists of the estrogen receptor alpha (ER-alpha) signaling pathway (AID 743069; active means well fitted curve in the direction sought with a large enough effect in the signal ratio in the repeat runs, not every such curve was filed as active; inconclusive means weak or mixed curves, or effect the other way; inactive means no such curve, though single readings can be large or run the other way; the % refers to the signal ratio; further: potency means the concentration at half of the fitted maximal effect)
Chain of Estrogen receptor (Homo sapiens) (P03372 whole entry, looked up): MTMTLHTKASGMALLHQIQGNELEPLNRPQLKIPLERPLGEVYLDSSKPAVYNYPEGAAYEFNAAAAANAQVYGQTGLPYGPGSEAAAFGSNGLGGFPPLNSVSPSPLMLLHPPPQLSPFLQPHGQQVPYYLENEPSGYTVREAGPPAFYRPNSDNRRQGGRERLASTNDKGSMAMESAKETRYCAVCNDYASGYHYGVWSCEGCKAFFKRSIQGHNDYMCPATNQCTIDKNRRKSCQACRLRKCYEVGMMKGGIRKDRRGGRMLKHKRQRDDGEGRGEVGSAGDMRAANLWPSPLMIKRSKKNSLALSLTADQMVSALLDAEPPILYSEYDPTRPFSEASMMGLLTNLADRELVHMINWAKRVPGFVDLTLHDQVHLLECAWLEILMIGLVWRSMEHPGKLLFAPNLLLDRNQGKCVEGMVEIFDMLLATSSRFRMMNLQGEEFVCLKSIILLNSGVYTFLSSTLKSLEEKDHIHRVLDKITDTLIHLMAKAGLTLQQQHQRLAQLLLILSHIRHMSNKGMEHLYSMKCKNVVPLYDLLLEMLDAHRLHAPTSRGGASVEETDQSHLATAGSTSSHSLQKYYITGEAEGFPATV
In short: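 HEK293 ER-alpha-UAS-bla GripTite cells, held overnight in 2% charcoal-stripped FBS, 5,000 cells/well, preincubated 4 h, then compound plus 17beta-estradiol for 18 h at 37C. Beta-lactamase read by LiveBLAzer B/G FRET substrate, 2 h at room temperature.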

[12] = target: Estrogen receptor (Homo sapiens) (UniProt P03372); assay: qHTS assay to identify small molecule agonists of the estrogen receptor alpha (ER-alpha) signaling pathway (AID 743075; calls by dose curve; further: potency means the concentration at half of the fitted maximal effect)
[13] = qHTS assay to identify small molecule antagonists of the estrogen receptor alpha (ER-alpha) signaling pathway using the BG1 cell line (AID 743080; calls by dose curve;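 further: BG1 cells stimulated with 17beta-estradiol alongside compound; nearly all actives have a fitted effect of over 25% in size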; further: potency means the concentration at half of the fitted maximal effect)
In short: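 BG1-Luc-4E2 cells (endogenous full-length ER-alpha, stable 4×ERE-luciferase) were starved 5 days in phenol-red-free medium with 10% charcoal-stripped FBS, plated 24 h, then given compound plus 17beta-estradiol for 21.5 h at 37 C; ONE-Glo luminescence read after 30 min.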

[14] = target: Estrogen receptor (Homo sapiens) (UniProt P03372); assay: qHTS assay to identify small molecule agonists of the estrogen receptor alpha (ER-alpha) signaling pathway using the BG1 cell line (AID 743079); further: nearly all actives have a fitted effect of over 20% in size; further: potency means the concentration at half of the fitted maximal effect
[15] = qHTS assay for identifying genotoxic compounds that show differential cytotoxicity against isogenic chicken DT40 cell lines with known DNA damage response pathways - Rev3 mutant cell line (AID 743014); further: nearly all actives have a fitted effect of over 55% in size; further: potency means the concentration at half of the fitted maximal effect
[16] = target: Androgen receptor (Homo sapiens) (UniProt P10275); assay: qHTS assay to identify small molecule agonists of the androgen receptor (AR) signaling pathway (AID 743036; active means well fitted activation curve with a large enough effect in the signal ratio in the repeat runs, with a control signal flat, not every such curve was filed as active; inconclusive means weak or mixed curves, or effect the other way; inactive means no such curve, though single readings can be large or run the other way; the % refers to the signal ratio)
Chain of Androgen receptor (Homo sapiens) (P10275 whole entry, looked up): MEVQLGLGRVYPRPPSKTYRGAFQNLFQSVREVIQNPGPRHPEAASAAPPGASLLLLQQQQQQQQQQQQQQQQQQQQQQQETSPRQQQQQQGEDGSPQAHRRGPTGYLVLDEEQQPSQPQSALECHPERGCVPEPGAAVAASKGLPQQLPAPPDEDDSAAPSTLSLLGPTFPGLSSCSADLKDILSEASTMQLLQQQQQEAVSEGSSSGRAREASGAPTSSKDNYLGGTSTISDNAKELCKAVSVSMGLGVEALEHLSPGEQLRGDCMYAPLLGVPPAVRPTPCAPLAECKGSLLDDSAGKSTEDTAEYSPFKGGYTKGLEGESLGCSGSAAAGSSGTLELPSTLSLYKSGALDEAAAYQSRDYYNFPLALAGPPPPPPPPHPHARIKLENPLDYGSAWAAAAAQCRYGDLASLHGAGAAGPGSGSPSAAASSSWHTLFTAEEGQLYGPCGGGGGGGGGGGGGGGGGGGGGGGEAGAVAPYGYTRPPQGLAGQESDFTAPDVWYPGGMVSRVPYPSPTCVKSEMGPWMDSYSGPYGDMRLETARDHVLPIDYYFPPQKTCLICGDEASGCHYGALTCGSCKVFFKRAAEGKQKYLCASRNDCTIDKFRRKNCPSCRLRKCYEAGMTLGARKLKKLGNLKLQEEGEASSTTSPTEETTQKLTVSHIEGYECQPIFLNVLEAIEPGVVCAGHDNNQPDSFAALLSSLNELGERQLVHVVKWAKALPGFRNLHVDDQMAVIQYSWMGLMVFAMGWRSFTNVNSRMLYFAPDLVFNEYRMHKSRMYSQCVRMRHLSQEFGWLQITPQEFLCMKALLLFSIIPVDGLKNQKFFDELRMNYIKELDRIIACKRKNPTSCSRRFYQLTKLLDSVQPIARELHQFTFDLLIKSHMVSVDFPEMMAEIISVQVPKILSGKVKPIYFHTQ
In short: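 AR-bla HEK293 cells, 2,000/well; 4 h preincubation 37C/5% CO2; compound (DMSO) 16 h at 37C; LiveBLAzer B/G FRET substrate 2 h RT; fluorescence intensity read-out.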

[17] = target: Androgen receptor (Homo sapiens) (UniProt P10275); assay: qHTS assay to identify small molecule agonists of the androgen receptor (AR) signaling pathway using the MDA cell line (AID 743040; further: nearly all actives have a fitted effect of over 20% in size)
In short: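 MDA-kb2 breast carcinoma cells carrying MMTV-luciferase (responsive to AR and GR), plated 5 h then treated 16 h with compounds at 37C, 0% CO2. Read-out was ONE-Glo luminescence after 30 min at room temperature.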

[18] = target: Androgen receptor (Homo sapiens) (UniProt P10275); assay: qHTS assay to identify small molecule antagonists of the androgen receptor (AR) signaling pathway using the MDA cell line (AID 743042; further: nearly all actives have a fitted effect of over 55% in size)
In short: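 MDA-kb2 breast carcinoma cells carrying MMTV-luciferase (AR/GR responsive) were co-treated with compounds and the agonist R1881 for 16 h at 37C. Inhibition read as ONE-Glo luminescence; CellTiter-Fluor fluorescence measured in parallel for cytotoxicity.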

[19] = target: Androgen receptor (Homo sapiens) (UniProt P10275); assay: qHTS assay to identify small molecule antagonists of the androgen receptor (AR) signaling pathway (AID 743035; active means well fitted inhibition curve with a large enough effect in the signal ratio in the repeat runs, not every such curve was filed as active; inconclusive means weak or mixed curves, or effect the other way; inactive means no such curve, though single readings can be large or run the other way; the % refers to the signal ratio)
In short: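 Fluorescence from a beta-lactamase FRET substrate (LiveBLAzer B/G, 2 h, room temperature) measured inhibition of R1881-stimulated signaling in GeneBLAzer AR-UAS-bla HEK293 cells exposed to compound for 16 h at 37C.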

Row | SMILES | Potency [1] | Potency [2] | Potency [3] | Potency [4] | Potency [5] | Potency [6] | Potency [7] | Potency [8] | Potency (Aromatase (Homo sapiens)) | Potency [9] | Potency [10] | Potency [11] | Potency [12] | Potency [13] | Potency [14] | Potency [15] | Potency [16] | Potency [17] | Potency [18] | Potency [19]
1 | CC1CCCCN1CCCOC(=O)c1ccccc1 (centres undefined) | inactive | inactive | inactive | inactive | inactive | inactive | inactive | inactive | inactive | – | – | – | – | – | – | – | – | – | – | –
2 | CCN(CC)C(=O)[C@]1(c2ccccc2)C[C@@H]1CN | inactive | – | inactive | inactive | – | inactive | inactive | inactive | – | inactive | inactive | – | – | – | – | – | – | – | – | –
3 | CCCCCCCC/C=C\CCCCCCCC(=O)N(CCO)CCO | 48.8 µM (active) | – | 43.1 µM (active) | 54.3 µM (active) | 68.3 µM (active) | inactive | inactive | – | inactive | 15.3 µM (active) | 13.6 µM (active) | 21.8 µM [inconclusive] (active) | inactive | 54.3 µM (active) | – | – | – | – | – | –
4 | CC(C)=CCC/C(C)=C/CC/C(C)=C/CC/C(C)=C/CC1=C(C)C(=O)c2ccccc2C1=O | inactive | inactive | inactive | inactive | inactive | inactive | inactive | inactive | inactive | 29.8 µM (active) and 10.6 µM (active) | – | inactive | inactive | inactive and 9.44 µM (active) | inactive | – | – | – | – | –
5 | CC/C=C\C/C=C\C/C=C\C/C=C\C/C=C\C/C=C\CCC(=O)O | inactive | – | inactive | inactive | – | inactive | inactive | inactive | inactive | 26.6 µM (active) | – | inactive | inactive | inactive | inactive | – | – | – | – | –
6 | CCC(O)c1ccccc1 (centres undefined) | inactive | – | inactive | inactive | – | – | – | inactive | inactive | – | inactive | inactive | inactive | inactive | inactive | inactive | – | – | – | –
7 | CC(=O)N[C@@H](C=O)[C@H](O)[C@H](O)[C@@H](O)CO | inactive | – | inactive | inactive | inactive | inactive | inactive | inactive | inactive | inactive | inactive | inactive | inactive | inactive | inactive | – | – | – | – | –
8 | NC(=O)C1c2ccccc2CCc2ccccc21 | inactive | inactive | inactive | – | inactive | inactive | inactive | inactive | inactive | – | inactive | inactive | inactive | inactive | inactive | – | inactive | inactive | inactive | –
9 | c1ccc(-c2ccc(C(c3ccccc3)n3ccnc3)cc2)cc1 (centres undefined) | inactive | – | inactive | – | – | – | inactive | inactive | 0.75 µM (active) | 10.6 µM (active) | 11.9 µM (active) | – | – | inactive | inactive | – | – | – | – | –
10 | NC(N)=NCc1cccc(I)c1 | inactive | – | – | – | – | inactive | inactive | inactive | inactive | 5.96 µM (active) and 8.41 µM (active) | 6.68 µM (active) and 7.5 µM (active) | inactive | inactive | 21.1 µM (active) and 11.9 µM (active) | – | – | – | – | – | –
11 | OCCCNc1ccccc1 | inactive | inactive | inactive | inactive | – | inactive | inactive | – | inactive | – | inactive | inactive | inactive | inactive | inactive | – | – | – | – | –
12 | CC(=NCc1ccccc1)c1ccccc1O | inactive | – | inactive | – | inactive | inactive | inactive | inactive | inactive | inactive | inactive | inactive | inactive | inactive | inactive | – | – | – | – | –
13 | NC(N)=NCCCCN=C(N)N | – | inactive | inactive | inactive | inactive | inactive | inactive | – | inactive | inactive | inactive | – | 5.35 µM [inconclusive] (active) | inactive | 0.473 µM (active) | inactive | – | – | – | –
14 | CNC(=O)OCc1cccc(COC(=O)NC)n1 | – | inactive | inactive | inactive | inactive | inactive | inactive | inactive | inactive | inactive | inactive | – | – | – | – | inactive | – | – | – | –
15 | CC/C(=C(/CC)c1ccc(OP(=O)(O)O)cc1)c1ccc(OP(=O)(O)O)cc1 | – | inactive | inactive | – | inactive | inactive | – | inactive | inactive | inactive | inactive | – | – | – | – | inactive | – | – | – | –
16 | CCCC(=O)c1cc(O)c(O)cc1O | – | – | – | – | 61.1 µM (active) | inactive | – | 61.1 µM (active) | – | 24.3 µM (active) | 45 µM (active) | inactive | inactive | inactive | inactive | 29.8 µM (active) | – | inactive | inactive | –
17 | CC(C)(Oc1ccc(C2CCCc3ccccc32)cc1)C(=O)O (centres undefined) | – | inactive | inactive | – | inactive | inactive | inactive | inactive | inactive | inactive | inactive | inactive | inactive | inactive | 18.8 µM (active) | inactive | inactive | inactive | inactive | inactive
18 | CCOc1ccc([N+](=O)[O-])cc1 | – | inactive | – | 31.1 µM (active) | 31.1 µM (active) | inactive | – | – | 27.7 µM (active) | 62 µM (active) | 43.9 µM (active) | 55.8 µM [inconclusive] (active) | 6.26 µM [inconclusive] (active) | – | 1.96 µM (active) | 31.1 µM (active) | – | – | – | –
